Data published in the supplement of paper PMC12339681.
Counter-ions that a name gives are not always drawn.

Each compound was assayed on PBMC-derived induced microglia-like cells (piMGLC) (assay: synaptosome phagocytic index relative to DMSO control (fraction of DMSO); higher = more phagocytosis). Settings: concentration: 10 uM (2 uM for compounds listed in Table S2); pretreatment time: 24 h; assay time: 3 h.
Method: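 PBMC-derived induced microglia-like cells (piMGLCs) in 96-well plates were pretreated for 24 h with CNS-penetrant library compounds (MedChemExpress HY-L028), mostly at 10 uM; Table S2 lists 9 compounds at 2 uM. pHrodo-Red-labelled human iPSC-neuron synaptosomes (3 ug/well) were then added for 3 h, and cells were fixed and imaged by confocal microscopy. Phagocytic index (synaptosome area / cell count, CellProfiler) is a mean over 3 replicate wells on different plates, normalized to the DMSO control. Compounds leaving <10% of DMSO cell count were marked toxic and given no value.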

| Structure (SMILES) | synaptosome phagocytic index |
| --- | --- |
| Cc1nc2n(c(=O)c1CCN1CCC(c3noc4cc(F)ccc34)CC1)CCCC2O (stereo not given) [Paliperidone] | 0.852 |
| CC(C)Cc1ccc([C@@H](C)C(=O)O)cc1 [(R)-(-)-Ibuprofen] | 1.31 |
| COc1cc2c(N3CCN(C(=O)Nc4ccc(OC(C)C)cc4)CC3)ncnc2cc1OCCCN1CCCCC1 [Tandutinib] | 0.936 |
| COc1cn(-c2ccc(-n3cccn3)cc2F)nc(-c2ccnn2-c2ccccc2)c1=O [Balipodect] | 0.835 |
| Cc1ccc(C(=O)c2cc(O)c(O)c([N+](=O)[O-])c2)cc1 [Tolcapone] | 0.526 |
| FC(F)(F)c1ccc(CNc2ccc(Cc3c[nH]c4ncc(Cl)cc34)cn2)cn1 [Pexidartinib_(hydrochloride)] | 0.976 |
| Cc1cc(NC(=O)Cc2ccc(F)c(Cl)c2)n(C2CCCCC2)n1 | 0.77 |
| CCNc1nc(Nc2cc(F)c(C(=O)N3CCOCC3)cc2OC)ncc1C(F)(F)F [GNE-7915_(tosylate)] | 0.359 |
| OCCN1CCN(CCCN2c3ccccc3Sc3ccc(Cl)cc32)CC1 [Perphenazine] | 0.197 |
| CS(=O)(=O)CCNCc1ccc(-c2ccc3ncnc(Nc4ccc(OCc5cccc(F)c5)c(Cl)c4)c3c2)o1 [Lapatinib] | 0.0755 |
| CC(=O)N1CCc2c(c(N3CCCc4cc(-c5cnn(C)c5)c(C(F)F)cc43)nn2C2CCOCC2)C1 | 0.59 |
| NC(=O)c1cccc(-c2cccc(OC(=O)NC3CCCCC3)c2)c1 | 0.86 |
| O=C(O)c1cc(/N=N/c2ccc(S(=O)(=O)Nc3ccccn3)cc2)ccc1O [Sulfasalazine] | 0.883 |
| CC[C@]1(O)C[C@H]2CN(CCc3c([nH]c4ccccc34)[C@@](C(=O)OC)(c3cc4c(cc3OC)N(C=O)[C@H]3[C@@](O)(C(=O)OC)[C@H](OC(C)=O)[C@]5(CC)C=CCN6CC[C@]43[C@@H]65)C2)C1 [Vincristine_(sulfate)] | 1.04 |
| NC(=O)c1cn(Cc2c(F)cccc2F)nn1 [Rufinamide] | 0.654 |
| NC1=N[C@@]2(c3cc(NC(=O)c4ccc(F)cn4)ccc3F)COC[C@H]2CS1 | 1.35 |
| CC[C@H](NC(=O)c1c(C)c(-c2ccccc2)nc2ccccc12)c1ccccc1 | 0.907 |
| CNCCCN1c2ccccc2CCc2ccccc21 [Desipramine_hydrochloride] | 1.13 |
| O=C(O)Cc1ccccc1Nc1c(Cl)cccc1Cl [Diclofenac_(Sodium)] | 0.856 |
| Cc1nc(-c2cccnc2)sc1C(=O)Nc1ccccc1-c1cn2c(CN3CCOCC3)csc2n1 | 0.157 |

| Structure (SMILES) | synaptosome phagocytic index |
| --- | --- |
| Fc1c(Br)cccc1Nc1ncnc2cc3c(cc12)OCCO3 | 0.118 |
| CCN1CCN(Cc2ccc(-c3cc4c(N[C@H](C)c5ccccc5)ncnc4[nH]3)cc2)CC1 | 0.0989 |
| CNNCc1ccc(C(=O)NC(C)C)cc1 [Procarbazine_(Hydrochloride)] | 1.1 |
| CN(C)C(=O)c1cc2cnc(Nc3ccc(N4CCNCC4)cn3)nc2n1C1CCCC1 [Ribociclib] | 0.78 |
| Nc1ccccc1NC(=O)c1ccc(CNC(=O)OCc2cccnc2)cc1 [Entinostat] | 0.753 |
| CC(C)c1c(C(=O)Nc2ccccc2)c(-c2ccccc2)c(-c2ccc(F)cc2)n1CC[C@@H](O)C[C@@H](O)CC(=O)O [Atorvastatin_(hemicalcium_salt)] | 0.823 |
| CN1C(=O)OC(C)(C)C1=O [Trimethadione] | 0.751 |
| C[C@@H](C(=O)O)c1ccc(-c2ccccc2)c(F)c1 [Tarenflurbil] | 1.11 |
| CC(C)Nc1cccnc1N1CCN(C(=O)c2cc3cc(NS(C)(=O)=O)ccc3[nH]2)CC1 [Delavirdine_(mesylate)] | 0.749 |
| CNCCCC1c2ccccc2C=Cc2ccccc21 [Protriptyline_(hydrochloride)] | 0.93 |
| CCOC(=O)C1=C(C)NC(C)=C(C(=O)OC)C1c1cccc(Cl)c1Cl (stereo not given) [Felodipine] | 1.04 |
| CC(C)OC(=O)NC1CCN(Cc2cc(Cl)c3cccnc3c2O)CC1 | 0.609 |
| CCN1CCCC1CNC(=O)c1cc(S(N)(=O)=O)ccc1OC (stereo not given) [Sulpiride] | 0.571 |
| CNS(=O)(=O)Cc1ccc2[nH]cc(CCN(C)C)c2c1 [Sumatriptan_(succinate)] | 0.992 |
| Cc1ccsc1C(=CCCN1CCC[C@@H](C(=O)O)C1)c1sccc1C [Tiagabine_(hydrochloride)] | 1.28 |
| CN(C)CCCN1c2ccccc2CCc2ccc(Cl)cc21 [Clomipramine_(hydrochloride)] | 0.39 |
| COc1ncc(F)cc1CNc1ccc(Cc2c[nH]c3ncc(C)cc23)c(F)n1 | 0.951 |
| Cc1cc2c(s1)Nc1ccccc1N=C2N1CCN(C)CC1 [Olanzapine] | 0.345 |
| C#CCNS(=O)(=O)c1ccc(CCN(Cc2cc(Cl)ccc2OCCC)C(=O)Cc2ccsc2)cc1 | 0.54 |
| O=C(NCc1ccc(F)cc1)N1CCN2C(=O)OC(c3ccccc3)(c3ccccc3)C2C1 (stereo not given) | 0.552 |
